# Results reported in the supplement of paper PMC6555819.
# Legend:
# Experiment in all cases: PBM binding z-score (relative to random genomic background probes); higher = stronger binding; sequences stand for … in GC…GCGATTGACAGCGTAGAATGAAGG
# [1] = system: RARb homodimer (NR concentration 270 nM)
# How it was run: (§1)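 Custom Agilent 4×180K protein-binding microarrays carried double-stranded probes, each with a 34-nt variable region. These regions held direct-repeat seeds, single-nucleotide variants, half-site ablations and random human genomic background sequences. Ligand-free nuclear receptor dimers were incubated on the arrays for 1 h, antibodies against each partner (one per run) detected binding, and scanned fluorescence was regression-normalized. Binding z-scores take the random background probes as reference.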
# [2] = system: RARg:RXRa (NR concentration 270 nM, RXRa partner concentration 90 nM)
# How it was run: as §1
# [3] = system: RARg homodimer (NR concentration 270 nM)
# How it was run: as §1
# [4] = system: RXRa DBDmut IVT, anti-RXR (DBD mutation: RXRa K156A/R161A, NR concentration 90 nM)
# How it was run: as §1
# [5] = system: RXRa homodimer (NR concentration 180 nM)
# How it was run: as §1
# [6] = system: THRa:RXRa (NR concentration 90 nM, RXRa partner concentration 90 nM)
# How it was run: as §1
# [7] = system: THRa homodimer (NR concentration 90 nM)
# How it was run: as §1
# [8] = system: VDR:RXRa (NR concentration 270 nM, RXRa partner concentration 90 nM)
# How it was run: as §1
# [9] = system: VDR homodimer (NR concentration 270 nM)
# How it was run: as §1
Sequence,PBM binding z-score [1],PBM binding z-score [2],PBM binding z-score [3],PBM binding z-score [4],PBM binding z-score [5],PBM binding z-score [6],PBM binding z-score [7],PBM binding z-score [8],PBM binding z-score [9]
CCTGCTAGGTCATGGTCTGCTAATCTACAGTATG,2.97,3.73,4.43,2.02,2.66,3.17,1.35,1.58,0.439
GCAGACAGGTGATACGCAGGTAACTCAGGGTGGC,-0.38,-0.066,-0.0165,-0.589,0.293,0.561,-0.509,-0.655,-0.5
GCTACTAGGTCAACTGATGGTCAGCTAAAGCTCG,3.31,5.27,5.19,1.63,3.06,2.9,0.994,1.79,0.21
CCAGACAGGTGAAAGGTTACTCAGTCTGGTACGC,1.91,3.02,1.52,0.385,4.22,1.72,0.13,2.35,0.149
CCTACTGGGACATCAGGTCATTGATATCAACGTT,2.48,1.91,1.87,0.77,1.54,3.23,3.41,1.99,2.42
CTACCAAGGTGAACAAGGTCGGTGATTACTATTC,1.6,1.22,1.42,0.135,1.23,2.66,1.27,4.17,0.361
CACGAAAGGTCGGTTGAGGTGAGTATACGGATAA,2.56,2.89,3.15,0.785,2.36,5.03,1.69,2.37,0.932
CGTACTAGGTCATTGACAGGACAGTGAATAGTAA,2.49,4.45,4.13,2.38,2.6,2.9,0.971,2.09,1.45
TCTCGGAGGACACGAAATGTCAGAGCTCGACATC,1.04,0.897,1.7,0.78,0.302,1.54,0.334,0.0899,-0.342
ACAGACAGGCGAGTGAAGGTAACTCAGCTGGACG,-0.318,-0.0341,-0.0147,-0.699,0.296,0.0808,-0.312,-0.451,-0.484
GCGACTGGGGCATCAGCAGCTTACCATAACTTAA,-0.217,-0.328,-0.193,0.178,-0.47,-0.225,-0.422,-0.708,-0.429
TGAATGAGGTTAATGATCAGGGAACGTGGCGTCG,0.436,1.4,1.07,0.589,1.67,1.97,0.6,0.633,0.544
GCTAGTTGGTCATTAAAAGGTCACACACCGGTCG,5.47,6.05,4.99,0.694,5.65,3.8,2.01,4.42,1.75
CCAGACAGGTGAAAGGTAACTCAATCTGGTACGC,1.19,1.48,0.946,0.203,2.39,1.1,0.0708,0.936,-0.0474
TATCCTAGGTCATGCGGGCCAGTATAGTGTCGGC,3.12,4.06,4.98,1.6,3.59,3.43,1.91,3.5,1.29
ATCGAAAGGTCGAAGGTGAGTAAACCCACCCGAA,2.45,4.43,3.92,1.23,4.9,2.15,0.0401,2.84,1.17
TCATATAGGTAATACAGTTGAAAGTCGGCATCTA,0.353,0.792,0.493,1.96,1.26,0.327,0.576,1.63,0.467
ACTATTAGTTGACTTAGGGCAACCAATACGACGC,1.15,0.838,0.945,0.699,0.621,1.66,0.216,0.354,0.251
GGAACGAGGGCATTCGAGTTGATAGCCTGGCGAT,0.74,0.929,1.41,3.31,0.739,3.25,-0.752,3.37,3.28
TGTCGAAGTTCAAAGGTAACGTAAGTATCCACAC,2.43,4.25,3.04,3.6,5.18,2.81,-0.0887,3.71,2.72
CCTAGTTGGTCAGGAGGTCACCCACCGGATATGA,4.11,4.91,4.4,-0.0796,4.2,3.47,2.51,3.66,2.4
CTCGAAAGGTCGGTTGAGGTGGGTATACGGATAA,1.83,2.28,2.25,0.695,1.86,4.1,0.422,1.63,1.06
GATACAGGGTCAGCTAGACGCCAGAGTATGGAAA,2.32,4.41,4.12,0.957,4.21,2.43,0.221,2.29,0.722
GCATATAGGTAATACAAGGTGTAAGTCCGATTGT,-0.384,-0.0828,0.241,0.314,0.0841,1.3,-0.232,-0.12,-0.121
TCATATAGGTAGAAGGTGAAAGTCGGTGTGGTAA,1.02,0.662,0.283,2.05,1.18,0.699,0.397,0.866,0.453
TCTATTAGTTGATTAGGGTAACCGAAACAGCGGA,0.423,0.525,0.53,1.03,0.666,1.61,0.861,0.996,0.517
